SMILES strings stand for the structures. Activity calls are given as the source filed them.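 The calls were made as follows, unless noted: active = visual image review flags a hit and inhibition of aggregation exceeds 20%; inconclusive = visual hit but inhibition at or below 20%; inactive = no hit on visual image review.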

Assay [1] is described as follows: inhibitors of TNFa-induced NFkB p65 translocation, primary screen, imaging, HUVEC, MLSMR starter and 10KST1 sets (AID 438;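 active = inhibition above 20% together with a positive visual image hit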;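 also: compound added about 3h40 before a 20 min TNFalpha stimulation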;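 as to inhibition: signal is the nuclear over cytoplasmic p65 intensity ratio per well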). The note with it: HUVEC TNFa-induced p65 nuclear translocation; cell count: measured here: nuclei count (cytotoxicity indicator), at 2.08 µM; inhibition: at 2 µM, stronger effect = higher value, 0% TNFa-plus-vehicle, 100% no-TNFa wells.
Assay [2] is described as follows: inhibitors of mutant huntingtin aggregation, primary screen, imaging, exon1htt(103Q)mCFP cells, high-content imaging (AID 483).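 Also: compound exposure lasted 3 days before fixation.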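 As to nuclei count: percent of the per-plate median nuclei count of sample wells.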 The note with it: exon1htt(103Q)mCFP cell line, aggregate imaging, at 2 µM; inhibition of aggregation: stronger effect = higher value; nuclei count: measured here: cell count, toxicity.
The nature of assay [3]: inhibitors of E-selectin induction by TNFa, primary screen, imaging, HUVEC, immunofluorescence, MLSMR starter and 10KST1 sets (AID 487;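 active = visually confirmed hit in the image check and inhibition above 20%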;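 as to inhibition: signal is fraction of cell area covered by stained E-selectin grains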;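 as to nuclei count: 100% = median nuclei count of all wells on the same plate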). The note with it: HUVEC TNFalpha-induced E-selectin immunofluorescence imaging, at 2 µM; inhibition: stronger effect = higher value; nuclei count: measured here: cell number, toxicity.
Assay [4] has as its target Voltage-gated potassium channel subunit beta-2 (Rattus norvegicus) (UniProt P62483). Kind of assay: KvBeta enzyme negative modulators, primary screen, biochemical, NADPH fluorescence (AID 622;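 active = fluorescence slope higher than the sample average by over 3 SD, cut at about -0.22 in these data, passing the limit was not always enough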;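 also: slope of raw intensity against log time taken from 70 to 1610 s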). The following applies: recombinant KvBeta, 4-cyanobenzaldehyde reduction, at 10 µM, stronger effect = higher value.
Assay [5] shares this target. Nature of the assay: KvBeta positive modulators, primary screen, biochemical, NADPH fluorescence (AID 623;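 active = NADPH fluorescence slope more negative than the mean of all samples by about 3 SD, 99.7% confidence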;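 also: fluorescence intensity change per second fitted from 20 to 320 s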). The note with it: Recombinant KvBeta, NADPH fluorescence decrease slope, 10 min; at 10 µM; stronger effect = lower value.
For assay [6], the target named is Alpha-2C adrenergic receptor (Homo sapiens) (UniProt P18825). Kind of assay: modulators of alpha2C/GIRK thallium flux, primary screen, cell-based, HEK293 alpha2C/GIRK1/2 (AID 624;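 active = fluorescence slope after compound addition differing from the mean of all screened samples at 99.7% confidence, in either direction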;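 also: slope of fluorescence ratio to pre-addition baseline per second over 15 to 24 s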). The note with it: thallium flux BTC fluorescence, at 10 µM, actives lie on both sides.
Assay [7] is described as follows: inhibitors of Sendai virus-induced IRF3 signaling, primary screen, TLR/RLR signaling modifier project, cell-based, Sendai virus stimulus, luciferase, 10K MLSCN set (AID 602276;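 active = inhibition at or above 50% at 10 µM; inactive = inhibition below 50%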;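 also: firefly luciferase from ISG56 promoter only with Renilla not read in this screen; 0% = Sendai virus plus DMSO and 100% = medium plus DMSO without virus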). The following applies: HEK293 RL24 IRF3 luciferase reporter, at 10 µM, stronger effect = higher value.
The nature of assay [8]: inhibitors of poly I:C-induced TLR3 signaling, primary screen, cell-based, poly I:C stimulus, luciferase, 10K MLSCN set (AID 602277;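 active = inhibition of the reporter signal at or above 50%; inactive = inhibition below 50%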). The following applies: HEK293-TLR3 RL24 IRF3 luciferase reporter, at 10 µM, stronger effect = higher value. In general terms: Reporter assays use an easily measured gene product as a stand-in for the process of interest.

Sequence of Voltage-gated potassium channel subunit beta-2 (Rattus norvegicus) (P62483 whole entry, looked up): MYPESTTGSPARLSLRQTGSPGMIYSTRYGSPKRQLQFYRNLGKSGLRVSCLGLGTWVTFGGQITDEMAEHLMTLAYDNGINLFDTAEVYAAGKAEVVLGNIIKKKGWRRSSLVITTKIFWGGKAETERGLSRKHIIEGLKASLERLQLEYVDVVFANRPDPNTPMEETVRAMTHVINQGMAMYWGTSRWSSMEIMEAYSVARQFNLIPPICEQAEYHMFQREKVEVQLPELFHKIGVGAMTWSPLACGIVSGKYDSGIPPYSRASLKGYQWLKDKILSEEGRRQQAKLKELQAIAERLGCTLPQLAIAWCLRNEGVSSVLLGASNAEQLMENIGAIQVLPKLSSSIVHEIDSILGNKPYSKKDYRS
Sequence of Alpha-2C adrenergic receptor (Homo sapiens) (P18825 whole entry, looked up): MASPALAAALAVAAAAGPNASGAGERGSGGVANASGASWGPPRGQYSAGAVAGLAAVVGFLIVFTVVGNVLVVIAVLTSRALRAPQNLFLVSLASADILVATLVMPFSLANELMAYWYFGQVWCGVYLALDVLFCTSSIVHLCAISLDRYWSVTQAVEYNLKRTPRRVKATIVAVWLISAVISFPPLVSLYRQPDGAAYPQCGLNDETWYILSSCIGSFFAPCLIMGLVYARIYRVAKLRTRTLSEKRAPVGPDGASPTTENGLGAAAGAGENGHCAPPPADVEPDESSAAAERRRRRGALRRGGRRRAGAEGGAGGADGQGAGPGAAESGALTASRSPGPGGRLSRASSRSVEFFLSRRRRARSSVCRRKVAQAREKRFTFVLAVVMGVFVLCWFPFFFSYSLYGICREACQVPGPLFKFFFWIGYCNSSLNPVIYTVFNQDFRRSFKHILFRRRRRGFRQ

With `O=C(CCN1C(=O)COc2ccccc21)N1CCN(c2ccccn2)CC1`, the cell count in assay [1] came out at 690. Besides, the inhibition in assay [1] was -8.6% (inactive); in assay [3], -176% (inactive); in assay [7] it was 10.4% (inactive); in assay [8] it was 14.6% (inactive). For the same molecule, the inhibition of aggregation in assay [2] was -0.4% (inactive). For the same molecule, the nuclei count in assay [2] stood at 101%; in assay [3], 132%. The fluorescence slope in assay [4] was -0.591 (inactive). In addition, the NADPH fluorescence slope in assay [5] was 5.1e-07 (inactive). Moreover, the slope in assay [6] is 0.00618 (inactive).
`CCOC(=O)N1CCN(C(=O)c2ccc(CS(=O)(=O)c3c(Cl)cccc3Cl)o2)CC1`: in assay [1], the cell count came out at 512. The inhibition in assay [1] was -5% (inactive); in assay [3], -97.8% (inactive); in assay [7], -2.6% (inactive); in assay [8], 21.2% (inactive). Further, the inhibition of aggregation in assay [2] was 2.1% (inactive). The nuclei count in assay [2] worked out at 102%; in assay [3] it was 116%. Moreover, the fluorescence slope in assay [4] was -0.419 (inactive). Moreover, the NADPH fluorescence slope in assay [5] is -6.8e-05 (inactive). Besides, in assay [6], the slope was 0.00631 (inactive).
As for `Clc1ccc2c(c1)[C@H]1OCC[C@H]1[C@@H](c1ccco1)N2`, in assay [1], the cell count is 824. The inhibition in assay [1] is 5.5% (inactive); in assay [3] it was -101% (inactive); in assay [7] it was -42.9% (inactive); in assay [8], -122% (inactive). In addition, in assay [2], the inhibition of aggregation is -3.2% (inactive). For the same molecule, the nuclei count was 98.8% in assay [2] and 125% in assay [3]. Also, the fluorescence slope in assay [4] was -0.572 (inactive). The NADPH fluorescence slope in assay [5] is -3.2e-05 (inactive). Further, the slope in assay [6] was 0.00552 (inactive).
Consider `COCCCn1c(SCC(=O)Nc2cccc(C)n2)nnc1-c1ccco1`, for which, in assay [1], the cell count is 601. The inhibition in assay [1] was -10.2% (inactive); in assay [3], 73.4% (inactive); in assay [7] it was 18.6% (inactive); in assay [8] it was 16.6% (inactive). Besides, the inhibition of aggregation in assay [2] was 21.7% (inactive). For the same molecule, the nuclei count in assay [2] was 85.3%; in assay [3], 64.2%. Besides, the fluorescence slope in assay [4] was -0.612 (inactive). The NADPH fluorescence slope in assay [5] is -2.9e-05 (inactive). The slope in assay [6] was 0.00331 (inactive).
`CCOC(=O)Cn1c(=O)c(-c2ccccc2N)nc2ccccc21`: the cell count in assay [1] turned out to be 620. Further, the inhibition in assay [1] is -1.8% (inactive); in assay [3], -50.2% (inactive); in assay [7], 12.3% (inactive); in assay [8], 33.1% (inactive). Besides, the inhibition of aggregation in assay [2] is 2.1% (inactive). Also, the nuclei count is 124% in assay [2] and 116% in assay [3]. Besides, in assay [4], the fluorescence slope is -0.542 (inactive). For the same molecule, in assay [5], the NADPH fluorescence slope is -3.7e-05 (inactive). For the same molecule, in assay [6], the slope was 0.00661 (inactive).
As to `c1ccc(-c2nn3c(Cn4nnc5ccccc54)nnc3s2)nc1`, in assay [1], the cell count worked out at 574. Besides, the inhibition in assay [1] was 2.1% (inactive); in assay [3], 13.7% (inactive); in assay [7], -11.7% (inactive); in assay [8], -3.15% (inactive). Besides, in assay [2], the inhibition of aggregation was 3.4% (inactive). The nuclei count was 103% in assay [2] and 82.3% in assay [3]. Moreover, the fluorescence slope in assay [4] is -0.425 (inactive). For the same molecule, in assay [5], the NADPH fluorescence slope is -2.3e-05 (inactive). In assay [6], the slope is 0.0044 (inactive).
As for `CCCn1c(-c2ccc(F)cc2)cnc1SCC(=O)O`, the cell count in assay [1] is 431. Besides, the inhibition is 9.9% (inactive) in assay [1], -63.4% (inactive) in assay [3], 16.2% (inactive) in assay [7] and 19.8% (inactive) in assay [8]. Also, the inhibition of aggregation in assay [2] is -4.3% (inactive). The nuclei count in assay [2] and in assay [3] was 106% each time. Moreover, the fluorescence slope in assay [4] is -0.622 (inactive). Also, in assay [5], the NADPH fluorescence slope is -3.6e-05 (inactive). In addition, in assay [6], the slope was 0.00449 (inactive).
In the case of `CCOC(=O)c1ccc(NC(=O)CCc2nc(-c3cccc(C)c3)no2)cc1`, the cell count in assay [1] came to 387. In addition, the inhibition in assay [1] was 12.6% (inactive); in assay [3], -1% (inactive); in assay [7], -14.6% (inactive); in assay [8], -24% (inactive). In addition, in assay [2], the inhibition of aggregation was -10.1% (inactive). Besides, the nuclei count was determined as 102% in assay [2] and 100% in assay [3]. Besides, in assay [4], the fluorescence slope is -0.565 (inactive). For the same molecule, the NADPH fluorescence slope in assay [5] was -6.8e-05 (inactive). For the same molecule, the slope in assay [6] was 0.00651 (inactive).
On to `c1ccc2c(c1)CNC1(CCCCC1)C2`, for which the cell count in assay [1] was found to be 362. Also, the inhibition in assay [1] was -3.4% (inactive); in assay [3], -2.1% (inactive); in assay [7] it was 13.3% (inactive); in assay [8], 14.2% (inactive). Also, the inhibition of aggregation in assay [2] was 13% (inactive). Moreover, the nuclei count in assay [2] was determined as 114%; in assay [3], 103%. Also, the fluorescence slope in assay [4] was -0.552 (inactive). Besides, in assay [5], the NADPH fluorescence slope was 2.5e-05 (inactive). The slope in assay [6] is 0.00453 (inactive).
On to `COc1ccc(-c2oc3ncn(CCN4CCOCC4)c(=N)c3c2-c2ccc(OC)cc2)cc1`, for which the cell count in assay [1] was 688. Also, the inhibition in assay [1] was -9.5% (inactive); in assay [3] it was -16.4% (inactive); in assay [7] it was 1.98% (inactive); in assay [8], -0.246% (inactive). In assay [2], the inhibition of aggregation was 17.4% (inactive). Further, the nuclei count in assay [2] is 75.4%; in assay [3], 98%. Further, the fluorescence slope in assay [4] was -0.32 (inactive). Besides, in assay [5], the NADPH fluorescence slope was -6.6e-05 (inactive). In addition, in assay [6], the slope is 0.00302 (inactive).
With `C=CCSc1nc(N)c2c(C)c(C)sc2n1`, in assay [1], the cell count was 419. Further, the inhibition in assay [1] was 3% (inactive); in assay [3], -20.5% (inactive); in assay [7] it was -7.96% (inactive); in assay [8], -46.7% (inactive). Also, the inhibition of aggregation in assay [2] was 29.2% (inactive). Moreover, the nuclei count came out at 91.8% in assay [2] and 101% in assay [3]. The fluorescence slope in assay [4] is -0.404 (inactive). Moreover, in assay [5], the NADPH fluorescence slope was 1.5e-05 (inactive). In addition, the slope in assay [6] was 0.000164 (inactive).
Regarding `Cc1cccc(-c2nc(CN3CCCC(C(=O)NC4CCCC4)C3)c(C)o2)c1` (centres undefined), in assay [1], the cell count worked out at 333. Moreover, the inhibition is -0.4% (inactive) in assay [1], -15.2% (inactive) in assay [3], 20.6% (inactive) in assay [7] and 16.3% (inactive) in assay [8]. Further, the inhibition of aggregation in assay [2] is -3.8% (inactive). The results for the nuclei count in assay [2] and in assay [3] were 111% and 103%, respectively. Further, the fluorescence slope in assay [4] is -0.514 (inactive). Besides, the NADPH fluorescence slope in assay [5] is -5.9e-06 (inactive). Besides, the slope in assay [6] was 0.00415 (inactive).
On to `CCc1ccccc1NC(=O)CSc1ncn[nH]1`, for which, in assay [1], the cell count stood at 306. Besides, the inhibition was 9% (inactive) in assay [1], 40% (inactive) in assay [3], 1.64% (inactive) in assay [7] and 32.7% (inactive) in assay [8]. Moreover, in assay [2], the inhibition of aggregation was -8.6% (inactive). Further, the nuclei count in assay [2] turned out to be 101%; in assay [3], 102%. In addition, the fluorescence slope in assay [4] was -0.397 (inactive). In assay [5], the NADPH fluorescence slope was -1.9e-06 (inactive). Moreover, in assay [6], the slope is 0.00367 (inactive).
Turning to `Cc1cc(C)n2c(SCCN3C(=O)c4ccccc4C3=O)nnc2n1`, the cell count in assay [1] was 787. Besides, the inhibition in assay [1] was -5.1% (inactive); in assay [3], -8.9% (inactive); in assay [7], 10.1% (inactive); in assay [8] it was 24.4% (inactive). For the same molecule, in assay [2], the inhibition of aggregation is 12.4% (inactive). Also, the nuclei count was found to be 126% in assay [2] and 107% in assay [3]. Besides, the fluorescence slope in assay [4] was -0.572 (inactive). Further, in assay [5], the NADPH fluorescence slope is -1.7e-05 (inactive). The slope in assay [6] is 0.00697 (inactive).

For orientation: inhibition means the relative decrease from the control value, in per cent.
